Test results reported in PubChem BioAssay (EPA / NIEHS).
Activity calls are given as the source filed them. Rule for the calls: active = hit-call score of the fitted dose curve at least 0.9, where 1 is the maximum; inactive = score below 0.9.

Legend:
[1] = read-out: Monocyte Chemoattractant Protein-1 (MCP1), CCL2 (gene 6347); assay: BSK_3C_MCP1: BioMAP Diversity Plus: 3C Assay for Monocyte Chemoattractant Protein-1 (MCP1) Biomarker Activity (AID 2283017); conditions: primary human endothelial cells (HUVEC); actives raise or lower the signal
Summary of the method: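 MCP-1 was measured by ELISA 24 h after dosing in primary HUVEC 3C cultures and fitted in both directions relative to DMSO; cytotoxicity was checked by SRB total-protein staining in parallel wells.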

[2] = read-out: Interleukin-8 (IL8), CXCL8 (gene 3576); assay: BSK_3C_IL8: BioMAP Diversity Plus: 3C Assay for Interleukin-8 (IL8) Biomarker Activity (AID 2283020); conditions: primary human endothelial cells (HUVEC); actives raise or lower the signal
Summary of the method: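 IL-8 was measured by ELISA in HUVEC cultures 24 h after chemical dosing, with gain or loss of signal fitted relative to DMSO. Parallel SRB total-protein staining tracked overt cytotoxicity.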

[3] = read-out: Monokine induced gamma interferon (MIG), CXCL9 (gene 4283); assay: BSK_3C_MIG: BioMAP Diversity Plus: 3C Assay for Monokine induced gamma interferon (MIG) Biomarker Activity (AID 2283021); conditions: primary human endothelial cells (HUVEC); actives raise or lower the signal;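 for AC50: MIG protein level measured by immunoassay in the treated endothelial cultures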
Summary of the method: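 ELISA measurement of MIG in human umbilical vein endothelial cells 24 h after treatment. Cytotoxicity tracked by SRB staining in parallel cultures; gain or loss of signal fitted relative to DMSO.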

[4] = BSK_3C_SRB: Viability Assessment in the BioMAP Diversity Plus: 3C Assay (AID 2283023); conditions: primary human endothelial cells (HUVEC);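 note: fitted both ways against DMSO so a hit may be signal rise or drop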
Summary of the method: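 Cytotoxicity readout in parallel HUVEC 3C cultures: after 24 h compound exposure, cells fixed with 10% TCA, stained with 0.1% SRB and read at 560 nm. Gain or loss relative to DMSO fitted.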

[5] = read-out: Matrix Metallopeptidase 1 (MMP1), MMP1 (gene 4312); assay: BSK_BE3C_MMP1: BioMAP Diversity Plus: BE3C Assay for Matrix Metallopeptidase 1 (MMP1) Biomarker Activity (AID 2283024); conditions: primary human bronchial epithelial cells; actives raise or lower the signal
Summary of the method: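 ELISA measurement of MMP-1 after 24 h compound exposure of primary human bronchial epithelial cells. Changes in either direction fitted relative to DMSO; parallel SRB staining checked overt cytotoxicity.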

[6] = BSK_4H_SRB: Viability Assessment in the BioMAP Diversity Plus: 4H Assay (AID 2283027); conditions: primary human endothelial cells (HUVEC);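 note: cells exposed to compound for 24 h before staining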;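 for AC50: curves fitted both ways versus DMSO so AC50 may be loss or gain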
Summary of the method: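 HUVEC, 24 h post-dose; 10% TCA fix, 0.1% SRB stain, A560 nm. Total protein = overt cytotoxicity, parallel to biomarker read. Bidirectional fit vs DMSO baseline.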

[7] = BSK_BE3C_SRB: Viability Assessment in the BioMAP Diversity Plus: BE3C Assay (AID 2283028); conditions: primary human bronchial epithelial cells;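 for AC50: fitted both ways so AC50 may mark signal gain or loss versus DMSO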
Summary of the method: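 Cytotoxicity read-out: SRB (0.1%) staining of TCA-fixed (10%) human lung bronchial epithelial cells, absorbance 560 nm, 24 h post-dosing. Curves fitted both directions relative to DMSO.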

[8] = read-out: Urokinase-type plasminogen activator receptor (uPAR), PLAUR (gene 5329); assay: BSK_4H_uPAR: BioMAP Diversity Plus: 4H Assay for Urokinase-type plasminogen activator receptor (uPAR) Biomarker Activity (AID 2283030); conditions: primary human endothelial cells (HUVEC); actives raise or lower the signal
Summary of the method: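 uPAR level read by ELISA on HUVEC cultures (BioMAP 4H) 24 h post-dosing, analyzed for gain or loss relative to DMSO. Parallel SRB staining assessed overt cytotoxicity.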

[9] = read-out: Vascular cell adhesion molecule 1 (VCAM1), VCAM1 (gene 7412); assay: BSK_4H_VCAM1: BioMAP Diversity Plus: 4H Assay for Vascular cell adhesion molecule 1 (VCAM1) Biomarker Activity (AID 2283033); conditions: primary human endothelial cells (HUVEC); actives raise or lower the signal;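 for outcome: cell-surface VCAM-1 protein measured by ELISA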
Summary of the method: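 VCAM-1 ELISA read 24 h after chemical dosing of HUVEC in the BioMAP 4H system, with gain or loss of signal fitted relative to DMSO. Parallel SRB staining (560 nm) checked overt cytotoxicity.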

[10] = read-out: Interferon-gamma inducible Protein 10 (IP10), CXCL10 (gene 3627); assay: BSK_BE3C_IP10: BioMAP Diversity Plus: BE3C Assay for Interferon-gamma inducible Protein 10 (IP10) Biomarker Activity (AID 2283034); conditions: primary human bronchial epithelial cells; actives raise or lower the signal
Summary of the method: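 IP-10 quantified by ELISA in human primary bronchial epithelial cell cultures at 24 hours post-dosing. Gain or loss of signal fitted relative to DMSO; parallel SRB staining assessed overt cytotoxicity.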

[11] = read-out: Monokine induced gamma interferon (MIG), CXCL9 (gene 4283); assay: BSK_BE3C_MIG: BioMAP Diversity Plus: BE3C Assay for Monokine induced gamma interferon (MIG) Biomarker Activity (AID 2283035); conditions: primary human bronchial epithelial cells; actives raise or lower the signal
Summary of the method: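 Dose cells (human primary bronchial epithelial), incubate 24 h, quantify MIG by ELISA, then fit concentration–response in both directions relative to DMSO control.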

[12] = read-out: Urokinase-type plasminogen activator receptor (uPAR), PLAUR (gene 5329); assay: BSK_BE3C_uPAR: BioMAP Diversity Plus: BE3C Assay for Urokinase-type plasminogen activator receptor (uPAR) Biomarker Activity (AID 2283039); conditions: primary human bronchial epithelial cells; actives raise or lower the signal;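 for outcome: cells exposed to compound for one day before measurement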
Summary of the method: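 uPAR levels were measured by ELISA after 24 h compound treatment of primary human bronchial epithelial cells, fitted in both directions relative to DMSO. Parallel SRB staining served as the cytotoxicity read-out.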

[13] = read-out: Interleukin-6 (IL6), IL6 (gene 3569); assay: BSK_CASM3C_IL6: BioMAP Diversity Plus: CASM3C Assay for Interleukin-6 (IL6) Biomarker Activity for (AID 2283040); conditions: primary human coronary artery smooth muscle cells; actives raise or lower the signal
[14] = read-out: Tissue plasminogen activator (tPA), PLAT (gene 5327); assay: BSK_BE3C_tPA: BioMAP Diversity Plus: BE3C Assay for Tissue plasminogen activator (tPA) Biomarker Activity (AID 2283041); conditions: primary human bronchial epithelial cells; actives raise or lower the signal;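 note: tPA level quantified by ELISA one day after compound addition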
Summary of the method: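 tPA measured by ELISA 24 h after dosing human primary bronchial epithelial cells (BE3C system). Changes in either direction were fitted against DMSO. Parallel cultures were stained with SRB to flag overt cytotoxicity.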

[15] = read-out: Human Leukocyte Antigen - DR isotype (HLADR), HLA-DRA (gene 3122); assay: BSK_CASM3C_HLADR: BioMAP Diversity Plus: CASM3C Assay for Human Leukocyte Antigen - DR isotype (HLADR) Biomarker Activity (AID 2283043); conditions: primary human coronary artery smooth muscle cells; actives raise or lower the signal;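 note: cell-surface HLA-DR protein level quantified by ELISA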
[16] = read-out: Macrophage colony-stimulating factor (MCSF), CSF1 (gene 1435); assay: BSK_CASM3C_MCSF: BioMAP Diversity Plus: CASM3C Assay for Macrophage colony-stimulating factor (MCSF) Biomarker Activity (AID 2283044); conditions: primary human coronary artery smooth muscle cells; actives raise or lower the signal;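 note: M-CSF protein amount quantified by ELISA after 24 h exposure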
[17] = read-out: Monocyte Chemoattractant Protein-1 (MCP1), CCL2 (gene 6347); assay: BSK_CASM3C_MCP1: BioMAP Diversity Plus: CASM3C Assay for Monocyte Chemoattractant Protein-1 (MCP1) Biomarker Activity (AID 2283046); conditions: primary human coronary artery smooth muscle cells; actives raise or lower the signal;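 note: MCP-1 level quantified by ELISA 24 h after dosing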
[18] = BSK_CASM3C_Proliferation: Cell Proliferation Assessment in the BioMAP Diversity Plus: CASM3C Assay (AID 2283047); conditions: primary human coronary artery smooth muscle cells;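 note: sulforhodamine B total protein stain as relative cell number at 560 nm; sub-confluent cells exposed 48 h before staining; fitted both ways against DMSO so gain or loss of cell number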
[19] = read-out: Monokine induced gamma interferon (MIG), CXCL9 (gene 4283); assay: BSK_CASM3C_MIG: BioMAP Diversity Plus: CASM3C Assay for Monokine induced gamma interferon (MIG) Biomarker Activity (AID 2283048); conditions: primary human coronary artery smooth muscle cells; actives raise or lower the signal;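 note: MIG protein level measured by ELISA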
[20] = read-out: serum amyloid A (SAA), SAA1 (gene 6288); assay: BSK_CASM3C_SAA: BioMAP Diversity Plus: CASM3C Assay for serum amyloid A (SAA) Biomarker Activity (AID 2283049); conditions: primary human coronary artery smooth muscle cells; actives raise or lower the signal;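 note: SAA protein level quantified by ELISA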

For `CC(C)(C)C(=O)CCl`, the outcome [1] was “inactive”, the outcome [2] was “inactive” and the outcome [3] was “inactive”. For the same molecule, the outcome [4] was “inactive”, the outcome [5] was “inactive” and the outcome [6] was “inactive”. The outcome [7] was “inactive”, the outcome [8] was “inactive” and the AC50 [9] was 25.7 µM (active). The outcome [10] was “inactive”, the outcome [11] was “inactive” and the outcome [12] was “inactive”. The outcome [13] was “inactive”, the outcome [14] was “inactive” and the AC50 [15] was 4.45 µM (active). For the same molecule, the AC50 [16] was 0.65 µM (active), the outcome [17] was “inactive” and the AC50 [18] was 20 µM (active). For the same molecule, the AC50 [19] was 20 µM (active) and the outcome [20] was “inactive”.
For `O=[N+]([O-])C=Cc1ccccc1`, the AC50 [1] was 7.71 µM (active), the AC50 [2] was 10 µM (active) and the AC50 [3] was 11.4 µM (active). The AC50 [4] was 9.73 µM (active), the AC50 [5] was 11.3 µM (active) and the AC50 [6] was 5.27 µM (active). For the same molecule, the AC50 [7] was 24.3 µM (active), the AC50 [8] was 5.14 µM (active) and the AC50 [9] was 11.5 µM (active). For the same molecule, the AC50 [10] was 2.48 µM (active), the AC50 [11] was 3.89 µM (active) and the AC50 [12] was 5.37 µM (active). The AC50 [13] was 31.3 µM (active), the outcome [14] was “inactive” and the AC50 [15] was 12.1 µM (active). For the same molecule, the AC50 [16] was 20 µM (active), the AC50 [17] was 27.6 µM (active) and the AC50 [18] was 10.9 µM (active). The AC50 [19] was 27.1 µM (active) and the outcome [20] was “inactive”.
With `O=c1c2ccccc2c(=O)c2c1cc(Cl)c1[nH]c3c([nH]c12)c(Cl)cc1c(=O)c2ccccc2c(=O)c13` the outcome [1] was “inactive”, the outcome [2] was “inactive” and the outcome [3] was “inactive”. For the same molecule, the outcome [4] was “inactive”, the AC50 [5] was 20 µM (active) and the outcome [6] was “inactive”. For the same molecule, the outcome [7] was “inactive”, the outcome [8] was “inactive” and the outcome [9] was “inactive”. For the same molecule, the outcome [10] was “inactive”, the outcome [11] was “inactive” and the outcome [12] was “inactive”. The outcome [13] was “inactive”, the outcome [14] was “inactive” and the outcome [15] was “inactive”. For the same molecule, the outcome [16] was “inactive”, the outcome [17] was “inactive” and the outcome [18] was “inactive”. For the same molecule, the outcome [19] was “inactive” and the outcome [20] was “inactive”.
For `N#CCCCCC#N`, the outcome [1] was “inactive”, the outcome [2] was “inactive” and the outcome [3] was “inactive”. The outcome [4] was “inactive”, the outcome [5] was “inactive” and the outcome [6] was “inactive”. For the same molecule, the outcome [7] was “inactive”, the outcome [8] was “inactive” and the outcome [9] was “inactive”. For the same molecule, the outcome [10] was “inactive”, the outcome [11] was “inactive” and the outcome [12] was “inactive”. The outcome [13] was “inactive”, the outcome [14] was “inactive” and the outcome [15] was “inactive”. For the same molecule, the outcome [16] was “inactive”, the outcome [17] was “inactive” and the outcome [18] was “inactive”. The outcome [19] was “inactive” and the outcome [20] was “inactive”.
For `O=C1C(Cl)=C(Cl)C(=O)C(Cl)=C1Cl`, the AC50 [1] was 12.4 µM (active), the AC50 [2] was 20 µM (active) and the AC50 [3] was 29.2 µM (active). For the same molecule, the AC50 [4] was 4.97 µM (active), the AC50 [5] was 33.9 µM (active) and the AC50 [6] was 11.9 µM (active). For the same molecule, the outcome [7] was “inactive”, the AC50 [8] was 31.9 µM (active) and the AC50 [9] was 13.5 µM (active). The AC50 [10] was 33.2 µM (active), the AC50 [11] was 35.6 µM (active) and the AC50 [12] was 29.2 µM (active). The AC50 [13] was 20 µM (active), the outcome [14] was “inactive” and the AC50 [15] was 14.4 µM (active). The AC50 [16] was 20 µM (active), the AC50 [17] was 20 µM (active) and the AC50 [18] was 5.78 µM (active). For the same molecule, the AC50 [19] was 29.1 µM (active) and the AC50 [20] was 20 µM (active).
